Results from PubChem BioAssay (NCI).
Compounds without any hit were thinned out: in the full panel of roughly 79,000, 15% have a hit. Cut-off read from the data, not from the text of the source: active = growth inhibition above about 70%; inactive = the rest.

Tests used:
[1] = NCI Yeast Anticancer Drug Screen. Data for the rad50 strain (AID 155);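 note: 0% = growth of vehicle-only cultures of the same strain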; conditions: S. cerevisiae rad50 strain growth inhibition; at 50.0 µM; hits give high values
Method in brief: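 Relative growth inhibition (compound vs vehicle) was measured in yeast with a defined repair-gene alteration.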

[2] = NCI Yeast Anticancer Drug Screen. Data for the mec2-1 strain (AID 157); conditions: S. cerevisiae mec2-1 strain, at 50.0 µM, hits give high values
Method in brief: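 Vehicle-treated cultures served as reference for growth inhibition of compound-exposed mec2-1 yeast.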

[3] = NCI Yeast Anticancer Drug Screen. Data for the sgs1 mgt1 strain (AID 161);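 note: 0% = growth of cultures given vehicle only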; conditions: S. cerevisiae sgs1 mgt1 strain, at 50.0 µM, hits give high values
Method in brief: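 Genetically altered yeast, compound exposure, growth inhibition relative to vehicle.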

[4] = NCI Yeast Anticancer Drug Screen. Data for the cln2 rad14 strain (AID 165);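 note: 0% = growth equal to vehicle treated cultures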; conditions: S. cerevisiae cln2 rad14 strain, at 50.0 µM, hits give high values
Method in brief: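 Each compound was tested on cln2 rad14 yeast. Inhibition of growth was calculated against vehicle-exposed controls.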

[5] = NCI Yeast Anticancer Drug Screen. Data for the bub3 strain (AID 167); conditions: S. cerevisiae bub3 mutant strain, at 50.0 µM, hits give high values
Method in brief: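 Screening used yeast with an engineered genetic alteration affecting cell cycle control. Compound-exposed cultures were compared with vehicle cultures, and reduced growth was taken as inhibition.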

[6] = NCI Yeast Anticancer Drug Screen. Data for the mlh1 rad18 strain (AID 175); conditions: S. cerevisiae mlh1 rad18 strain growth inhibition; at 50.0 µM; hits give high values
Method in brief: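 Vehicle-treated cultures served as the reference for growth inhibition in a yeast strain carrying DNA damage repair alterations exposed to each compound.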

Measured: growth inhibition

COC1OC2COC1(OCc1ccccc1)C1OC(C)(C)OC21 (stereo not drawn)
inactive: [1] -23.8% | [2] -5.85% | [3] -29.9% | [4] -0.8% | [5] -26.2% | [6] 5.35%

c1ccc(C(=C2CCCCCCCCCCCCC2)c2ccccc2)cc1
inactive: [1] -25.2% | [2] 2.9% | [3] -2.9% | [4] -2% | [5] 25% | [6] -24%

N=C(N)N1CCC(N2CCOCC2)CC1
inactive: [1] 14.7% | [2] -18.4% | [3] -12.6% | [4] -24.4% | [5] 4.75% | [6] -52.5%

Cn1c(=O)c2ncn(CC(O)COc3ccccc3)c2n(C)c1=O (stereo not drawn)
inactive: [1] 2.15% | [2] 3.1% | [3] 11.8% | [4] -2.8% | [5] 25.9% | [6] 16.3%

CCC(C)N(C(C)=O)C(C)CC (stereo not drawn)
inactive: [1] -4.15% | [2] -17.2% | [3] -13.4% | [4] 15.2% | [5] 2% | [6] 1.85%

Cc1ccc2cccc(OCC(=O)O)c2n1
inactive: [1] 5.7% | [2] 13.4% | [3] 6.1% | [4] 3.45% | [5] -8.45% | [6] 13.3%

O=C(/C=C/c1ccccc1)NC(Cc1ccccc1)C(=O)O (stereo not drawn)
inactive: [1] -21% | [2] -11.4% | [3] -8.25% | [4] -5.55% | [5] -14.1% | [6] -12.2%

N#CCCN(CCC#N)CCN(CCN(CCC#N)CCC#N)CCN(CCC#N)CCC#N
inactive: [1] -8.1% | [2] -0.25% | [3] -6.4% | [4] 2.1% | [5] -15.2% | [6] -10.8%

COc1cc(/C=C/C(=O)O)cc(OC)c1O
inactive: [1] 5.65% | [2] -5.05% | [3] -22.9% | [4] 23.1% | [5] 10.8% | [6] 16.5%

CCCCc1nc(CCCC)nc(CCCC)n1
inactive: [1] -6.75% | [2] -14.2% | [3] -12.8% | [4] -2.45% | [5] -2.8% | [6] 1.15%

Cc1ccc(-c2nnc(NC(=O)Nc3ccc(Cl)cc3)o2)cc1
inactive: [1] 3.15% | [2] -1.45% | [3] 4.3% | [4] -60.6% | [5] -13.5% | [6] 21.8%

[Mn+2].[NH-]CC(=O)NC(Cc1ccccc1)C(=O)O.[NH-]CC(=O)NC(Cc1ccccc1)C(=O)O (stereo not drawn)
inactive: [1] -15.5% | [2] -11.3% | [3] -10.7% | [4] -34.2% | [5] 4.05% | [6] -8%

Nc1nc(O)cc(=O)[nH]1
inactive: [1] 3.35% | [2] -1.95% | [3] -0.65% | [4] -8.5% | [5] 2.35% | [6] -3.25%

O=S(=O)(c1ccccc1)N1CCN(S(=O)(=O)c2ccccc2)c2ccccc21
inactive: [1] 58.9% | [2] 23.9% | [3] -3.75% | [4] 3.9% | [5] 43.6% | [6] 53.9%

NCCNC(=O)CCC(CN(CC(=O)O)CC(=O)O)N(CC(=O)O)CC(=O)O (stereo not drawn)
inactive: [1] 42.8% | [2] 69.7% | [3] 44% | [4] 57% | [5] 39% | [6] 42.7%

CC1(CCOCc2ccccc2)NC(=O)NC1=O (stereo not drawn)
inactive: [1] -32.2% | [2] -8.4% | [3] -44.4% | [4] -33% | [5] -13.2% | [6] -19.9%

N#CCCC(=O)O
inactive: [1] 17.6% | [2] 0.45% | [3] 11.7% | [4] 3.45% | [5] 2.5% | [6] 15.8%

CCCC(=O)OCC1OC(n2cc(F)c(=O)[nH]c2=O)CC1O (stereo not drawn)
inactive: [1] 14.2% | [2] -4.2% | [3] 5.65% | [4] 9.7% | [5] 6.65% | [6] -27.4%

CNC(=O)NC1C(CO)OC2OC(C)(C)OC21 (stereo not drawn)
inactive: [1] 6.5% | [2] 5.25% | [3] 10.4% | [4] -35.3% | [5] -9.85% | [6] 2.55%

O=S1(=O)OCCOS(=O)(=O)C1F
inactive: [1] -69% | [2] -4.65% | [3] -22.4% | [4] -23.2% | [5] -5.35% | [6] -16.1%

CNC(=O)N(C)C(=O)c1ccncc1C(=O)N(C(=O)NC1CCCCC1)C1CCCCC1
inactive: [1] 32.6% | [2] 2.2% | [3] 7.15% | [4] 20.8% | [5] -3.95% | [6] 1.65%

COC1=C(O)C(=O)C(OC)=C(O)C1=O
inactive: [1] -19.5% | [2] -8.65% | [3] -13.5% | [4] -1.4% | [5] 9.75% | [6] -19.6%

COc1ccc(C(C#N)CC(=O)c2ccccc2)cc1 (stereo not drawn)
inactive: [1] 6.4% | [2] 10.9% | [3] 0.95% | [4] 4.45% | [5] -2.6% | [6] -8.35%

O=c1cc(-c2ccccc2F)[nH]c2ccc(N3CCCC3)cc12
inactive: [1] 13.6% | [2] 6.2% | [3] 25.5% | [4] 0.65% | [5] 22.3% | [6] 23.6%

O=C(Cc1cccc(CC(=O)c2ccccc2)n1)c1ccccc1
inactive: [1] 9.25% | [2] -4.75% | [3] 18.5% | [4] -52.2% | [5] -43% | [6] 10.4%

CSc1nc(NC2OC(CO)C(O)C(O)C2O)c(I)c(=O)n1C (stereo not drawn)
inactive: [1] 3.15% | [2] 1.85% | [3] -5.3% | [4] -6.25% | [5] -1.75% | [6] 27.7%

CCn1c(C)[n+](CC)c2ccc(C(C)=O)cc21
inactive: [1] -0.35% | [2] -19.7% | [3] -3.95% | [4] 8.95% | [5] 2.55% | [6] -8.75%

CCCCCCCCCOc1ccc2ccccc2c1
inactive: [1] -16.9% | [2] 16.1% | [3] 22.4% | [4] -17.9% | [5] -15.2% | [6] -4.5%

O=C(S)c1ccccc1Br
inactive: [1] 1.45% | [2] 0% | [3] 11.6% | [4] -54.9% | [5] -8% | [6] 3.8%

NC(=S)N/N=C(\CCC(=O)Nc1ccccc1[N+](=O)[O-])CC(=O)c1ccco1
inactive: [1] -1.55% | [2] -1.95% | [3] -19.9% | [4] 27.4% | [5] -19.8% | [6] 6.3%

O=C(c1ccccc1)N(Cc1ccccc1)Cc1ccccc1
inactive: [1] 1% | [2] 35.1% | [3] 26.4% | [4] -34.2% | [5] 41% | [6] 28.2%

CCOC(=O)C(=O)C(=O)NN(C)C1=NCCN1
inactive: [1] -11.4% | [2] -2.05% | [3] 7.45% | [4] -13.6% | [5] 6.55% | [6] 2%

COC(=O)c1n[nH]n(Cc2cccs2)c1=O (tested in a mixture with another compound)
inactive: [1] 14.8% | [2] 13.9% | [3] 16.1% | [4] -0.85% | [5] 10.6% | [6] 26.2%
